Tests used:
[1] = target: Death-associated protein kinase 1 (Homo sapiens) (UniProt P53355); conditions: at 10 µM
[2] = target: Death-associated protein kinase 2 (Homo sapiens) (UniProt Q9UIK4); conditions: at 1 µM
[3] = target: T1, Serine/threonine-protein kinase DCLK2 (Homo sapiens) (UniProt Q8N568); conditions: at 10 µM
T1 sequence (whole entry): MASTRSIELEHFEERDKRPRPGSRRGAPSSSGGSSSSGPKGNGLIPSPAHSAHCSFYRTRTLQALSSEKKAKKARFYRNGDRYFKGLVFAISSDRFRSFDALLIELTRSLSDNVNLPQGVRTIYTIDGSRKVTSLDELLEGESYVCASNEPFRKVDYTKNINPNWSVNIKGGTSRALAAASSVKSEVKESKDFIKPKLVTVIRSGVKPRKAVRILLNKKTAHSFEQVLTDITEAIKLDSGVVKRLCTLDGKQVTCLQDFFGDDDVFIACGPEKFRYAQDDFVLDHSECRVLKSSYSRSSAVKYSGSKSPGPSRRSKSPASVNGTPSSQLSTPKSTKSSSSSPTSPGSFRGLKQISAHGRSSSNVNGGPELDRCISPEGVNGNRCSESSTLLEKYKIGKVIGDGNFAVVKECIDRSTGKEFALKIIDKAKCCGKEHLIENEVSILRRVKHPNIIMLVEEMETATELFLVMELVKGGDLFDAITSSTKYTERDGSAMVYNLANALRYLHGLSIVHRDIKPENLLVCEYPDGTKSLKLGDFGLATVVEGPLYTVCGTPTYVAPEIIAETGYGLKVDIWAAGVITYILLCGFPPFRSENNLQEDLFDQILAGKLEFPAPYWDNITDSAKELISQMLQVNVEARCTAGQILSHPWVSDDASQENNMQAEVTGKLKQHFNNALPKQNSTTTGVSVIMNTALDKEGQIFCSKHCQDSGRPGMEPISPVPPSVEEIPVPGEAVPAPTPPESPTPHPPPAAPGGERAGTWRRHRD

[4] = target: T2, Myotonin-protein kinase (Homo sapiens) (UniProt Q09013); conditions: at 1 µM
T2 sequence (whole entry): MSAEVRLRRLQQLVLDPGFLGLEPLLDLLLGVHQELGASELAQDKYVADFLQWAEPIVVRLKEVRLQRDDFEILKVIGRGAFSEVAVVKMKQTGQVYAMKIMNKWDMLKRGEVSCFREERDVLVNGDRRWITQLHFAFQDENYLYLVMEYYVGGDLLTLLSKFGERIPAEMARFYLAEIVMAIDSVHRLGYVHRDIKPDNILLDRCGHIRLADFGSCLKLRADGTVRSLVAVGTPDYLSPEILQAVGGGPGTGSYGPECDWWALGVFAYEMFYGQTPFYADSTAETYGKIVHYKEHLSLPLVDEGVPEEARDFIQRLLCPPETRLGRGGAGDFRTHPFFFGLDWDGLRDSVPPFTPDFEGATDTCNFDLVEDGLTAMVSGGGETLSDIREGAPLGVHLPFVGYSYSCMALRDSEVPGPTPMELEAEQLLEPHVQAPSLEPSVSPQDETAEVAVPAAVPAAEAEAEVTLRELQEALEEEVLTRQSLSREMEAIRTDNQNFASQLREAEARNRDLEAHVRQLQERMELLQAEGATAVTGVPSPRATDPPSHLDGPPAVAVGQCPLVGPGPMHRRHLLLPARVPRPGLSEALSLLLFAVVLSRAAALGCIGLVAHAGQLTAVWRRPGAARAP

[5] = target: T2, Myotonin-protein kinase (Homo sapiens); conditions: at 10 µM
[6] = target: T3, Serine/threonine-protein kinase 17A (Homo sapiens) (UniProt Q9UEE5); conditions: at 1 µM
T3 sequence (whole entry): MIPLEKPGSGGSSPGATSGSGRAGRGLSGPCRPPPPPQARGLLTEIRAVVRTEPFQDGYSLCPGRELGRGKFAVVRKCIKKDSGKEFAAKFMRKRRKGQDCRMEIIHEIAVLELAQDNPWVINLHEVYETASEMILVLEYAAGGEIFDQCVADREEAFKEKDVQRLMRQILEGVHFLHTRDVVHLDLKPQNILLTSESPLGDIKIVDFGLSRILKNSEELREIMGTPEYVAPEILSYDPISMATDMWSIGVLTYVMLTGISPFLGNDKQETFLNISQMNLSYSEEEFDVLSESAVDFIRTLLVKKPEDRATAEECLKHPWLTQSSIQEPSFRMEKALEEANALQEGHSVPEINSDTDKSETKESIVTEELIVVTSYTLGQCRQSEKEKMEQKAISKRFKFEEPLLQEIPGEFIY

[7] = target: T3, Serine/threonine-protein kinase 17A (Homo sapiens); conditions: at 10 µM
[8] = target: Death-associated protein kinase 2 (Homo sapiens) (UniProt Q9UIK4); conditions: at 10 µM
[9] = target: T1, Serine/threonine-protein kinase DCLK2 (Homo sapiens); conditions: at 1 µM
[10] = target: T4, Dual specificity tyrosine-phosphorylation-regulated kinase 2 (Homo sapiens) (UniProt Q92630); conditions: at 1 µM
T4 sequence (whole entry): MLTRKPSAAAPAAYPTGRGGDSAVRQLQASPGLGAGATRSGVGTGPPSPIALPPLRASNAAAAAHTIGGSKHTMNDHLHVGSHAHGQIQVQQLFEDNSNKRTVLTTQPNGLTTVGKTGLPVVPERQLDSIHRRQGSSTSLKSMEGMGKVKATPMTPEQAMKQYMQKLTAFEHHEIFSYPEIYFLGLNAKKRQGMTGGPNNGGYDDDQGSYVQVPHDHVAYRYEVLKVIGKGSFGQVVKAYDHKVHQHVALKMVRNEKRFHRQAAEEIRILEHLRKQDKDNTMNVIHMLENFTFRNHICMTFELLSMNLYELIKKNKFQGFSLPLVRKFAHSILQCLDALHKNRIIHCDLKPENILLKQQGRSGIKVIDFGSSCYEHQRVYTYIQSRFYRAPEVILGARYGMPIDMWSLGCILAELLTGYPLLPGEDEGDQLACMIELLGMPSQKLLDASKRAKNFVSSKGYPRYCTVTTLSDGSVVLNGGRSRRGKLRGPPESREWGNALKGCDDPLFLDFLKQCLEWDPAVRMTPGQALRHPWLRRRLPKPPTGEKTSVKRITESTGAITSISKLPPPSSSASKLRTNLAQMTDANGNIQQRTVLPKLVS

[11] = target: T4, Dual specificity tyrosine-phosphorylation-regulated kinase 2 (Homo sapiens); conditions: at 10 µM
[12] = target: T5, Discoidin domain-containing receptor 2 (Homo sapiens) (UniProt Q16832); conditions: at 1 µM
T5 sequence (whole entry): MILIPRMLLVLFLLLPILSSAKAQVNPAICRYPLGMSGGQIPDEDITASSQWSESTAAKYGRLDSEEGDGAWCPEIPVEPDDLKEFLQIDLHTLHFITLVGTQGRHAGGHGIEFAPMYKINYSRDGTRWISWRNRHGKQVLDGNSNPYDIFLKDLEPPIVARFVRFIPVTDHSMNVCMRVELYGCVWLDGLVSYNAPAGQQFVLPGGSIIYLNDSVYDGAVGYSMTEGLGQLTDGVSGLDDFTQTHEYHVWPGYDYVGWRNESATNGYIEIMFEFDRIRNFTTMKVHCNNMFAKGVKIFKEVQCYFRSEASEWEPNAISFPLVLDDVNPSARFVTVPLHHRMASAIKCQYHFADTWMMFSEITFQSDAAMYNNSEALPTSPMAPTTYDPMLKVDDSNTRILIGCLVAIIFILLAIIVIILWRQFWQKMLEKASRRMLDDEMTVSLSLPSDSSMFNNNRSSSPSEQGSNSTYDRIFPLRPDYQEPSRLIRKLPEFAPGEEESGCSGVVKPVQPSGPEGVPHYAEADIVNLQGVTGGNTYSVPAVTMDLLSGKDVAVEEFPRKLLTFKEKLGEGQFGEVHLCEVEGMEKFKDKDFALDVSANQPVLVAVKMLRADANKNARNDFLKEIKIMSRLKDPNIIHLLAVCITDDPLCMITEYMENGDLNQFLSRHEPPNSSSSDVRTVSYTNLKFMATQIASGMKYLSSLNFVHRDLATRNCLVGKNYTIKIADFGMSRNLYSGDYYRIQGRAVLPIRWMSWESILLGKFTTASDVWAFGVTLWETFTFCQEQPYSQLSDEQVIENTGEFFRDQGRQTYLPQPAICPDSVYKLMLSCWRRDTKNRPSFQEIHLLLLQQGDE

[13] = target: T5, Discoidin domain-containing receptor 2 (Homo sapiens); conditions: at 10 µM
[14] = target: T6, Ephrin type-A receptor 1 (Homo sapiens) (UniProt P21709); conditions: at 1 µM
T6 sequence (whole entry): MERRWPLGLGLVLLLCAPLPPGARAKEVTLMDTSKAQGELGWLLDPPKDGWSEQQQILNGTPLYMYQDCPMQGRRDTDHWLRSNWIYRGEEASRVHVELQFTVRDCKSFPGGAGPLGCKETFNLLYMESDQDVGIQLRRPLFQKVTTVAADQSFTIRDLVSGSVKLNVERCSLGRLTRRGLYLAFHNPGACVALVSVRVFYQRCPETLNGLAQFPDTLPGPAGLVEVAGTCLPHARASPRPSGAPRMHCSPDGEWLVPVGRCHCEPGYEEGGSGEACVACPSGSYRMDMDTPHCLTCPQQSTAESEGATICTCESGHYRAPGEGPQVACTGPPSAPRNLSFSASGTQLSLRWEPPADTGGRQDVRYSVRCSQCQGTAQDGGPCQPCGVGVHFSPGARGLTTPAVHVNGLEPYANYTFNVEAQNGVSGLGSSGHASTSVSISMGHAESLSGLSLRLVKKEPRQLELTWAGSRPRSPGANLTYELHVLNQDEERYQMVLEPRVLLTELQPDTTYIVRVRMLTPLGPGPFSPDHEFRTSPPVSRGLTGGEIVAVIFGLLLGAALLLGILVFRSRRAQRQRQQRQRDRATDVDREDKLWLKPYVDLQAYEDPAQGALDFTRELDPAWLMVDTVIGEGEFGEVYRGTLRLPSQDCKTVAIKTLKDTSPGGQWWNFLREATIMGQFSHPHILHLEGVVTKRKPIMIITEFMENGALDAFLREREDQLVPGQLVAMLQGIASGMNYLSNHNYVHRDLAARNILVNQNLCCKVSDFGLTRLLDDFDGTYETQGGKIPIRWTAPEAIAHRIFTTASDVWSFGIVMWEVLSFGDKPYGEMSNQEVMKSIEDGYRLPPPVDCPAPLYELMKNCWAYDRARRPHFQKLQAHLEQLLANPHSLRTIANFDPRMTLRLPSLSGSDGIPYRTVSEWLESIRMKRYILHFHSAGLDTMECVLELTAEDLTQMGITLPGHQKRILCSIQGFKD

[15] = target: T6, Ephrin type-A receptor 1 (Homo sapiens); conditions: at 10 µM
[16] = target: Ephrin type-A receptor 2 (Homo sapiens) (UniProt P29317); conditions: at 1 µM
[17] = target: Ephrin type-A receptor 2 (Homo sapiens) (UniProt P29317); conditions: at 10 µM
[18] = target: T7, Ephrin type-A receptor 3 (Homo sapiens) (UniProt P29320); conditions: at 1 µM
T7 sequence (whole entry): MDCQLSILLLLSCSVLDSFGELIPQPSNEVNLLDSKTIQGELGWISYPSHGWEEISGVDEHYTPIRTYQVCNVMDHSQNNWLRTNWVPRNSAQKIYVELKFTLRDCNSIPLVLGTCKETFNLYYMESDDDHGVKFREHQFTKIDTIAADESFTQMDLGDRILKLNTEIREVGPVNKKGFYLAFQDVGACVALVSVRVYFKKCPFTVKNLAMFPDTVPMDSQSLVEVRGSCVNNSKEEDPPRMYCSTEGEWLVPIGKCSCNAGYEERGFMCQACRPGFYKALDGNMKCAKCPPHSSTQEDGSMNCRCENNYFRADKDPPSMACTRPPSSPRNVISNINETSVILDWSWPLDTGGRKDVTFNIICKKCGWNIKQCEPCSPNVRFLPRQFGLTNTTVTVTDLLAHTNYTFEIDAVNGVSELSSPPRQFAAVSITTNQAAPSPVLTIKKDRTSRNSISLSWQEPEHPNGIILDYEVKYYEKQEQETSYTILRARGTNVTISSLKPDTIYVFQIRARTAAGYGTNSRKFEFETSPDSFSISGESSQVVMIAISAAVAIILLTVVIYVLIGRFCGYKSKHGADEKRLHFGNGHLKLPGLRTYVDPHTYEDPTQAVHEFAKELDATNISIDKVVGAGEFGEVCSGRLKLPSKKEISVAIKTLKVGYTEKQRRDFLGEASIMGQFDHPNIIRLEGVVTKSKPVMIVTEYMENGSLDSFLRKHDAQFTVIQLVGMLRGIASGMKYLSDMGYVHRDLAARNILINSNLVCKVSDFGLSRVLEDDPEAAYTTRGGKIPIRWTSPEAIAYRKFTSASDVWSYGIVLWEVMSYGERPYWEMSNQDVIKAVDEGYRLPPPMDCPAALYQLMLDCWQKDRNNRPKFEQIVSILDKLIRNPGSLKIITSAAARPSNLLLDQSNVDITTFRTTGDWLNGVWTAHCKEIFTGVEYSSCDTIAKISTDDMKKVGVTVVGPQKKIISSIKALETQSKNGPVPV

[19] = target: Epidermal growth factor receptor (Homo sapiens) (UniProt P00533); conditions: at 1 µM
[20] = target: Epidermal growth factor receptor (Homo sapiens) (UniProt P00533); conditions: at 10 µM

Chain of Ephrin type-A receptor 2 (Homo sapiens) (P29317 whole entry): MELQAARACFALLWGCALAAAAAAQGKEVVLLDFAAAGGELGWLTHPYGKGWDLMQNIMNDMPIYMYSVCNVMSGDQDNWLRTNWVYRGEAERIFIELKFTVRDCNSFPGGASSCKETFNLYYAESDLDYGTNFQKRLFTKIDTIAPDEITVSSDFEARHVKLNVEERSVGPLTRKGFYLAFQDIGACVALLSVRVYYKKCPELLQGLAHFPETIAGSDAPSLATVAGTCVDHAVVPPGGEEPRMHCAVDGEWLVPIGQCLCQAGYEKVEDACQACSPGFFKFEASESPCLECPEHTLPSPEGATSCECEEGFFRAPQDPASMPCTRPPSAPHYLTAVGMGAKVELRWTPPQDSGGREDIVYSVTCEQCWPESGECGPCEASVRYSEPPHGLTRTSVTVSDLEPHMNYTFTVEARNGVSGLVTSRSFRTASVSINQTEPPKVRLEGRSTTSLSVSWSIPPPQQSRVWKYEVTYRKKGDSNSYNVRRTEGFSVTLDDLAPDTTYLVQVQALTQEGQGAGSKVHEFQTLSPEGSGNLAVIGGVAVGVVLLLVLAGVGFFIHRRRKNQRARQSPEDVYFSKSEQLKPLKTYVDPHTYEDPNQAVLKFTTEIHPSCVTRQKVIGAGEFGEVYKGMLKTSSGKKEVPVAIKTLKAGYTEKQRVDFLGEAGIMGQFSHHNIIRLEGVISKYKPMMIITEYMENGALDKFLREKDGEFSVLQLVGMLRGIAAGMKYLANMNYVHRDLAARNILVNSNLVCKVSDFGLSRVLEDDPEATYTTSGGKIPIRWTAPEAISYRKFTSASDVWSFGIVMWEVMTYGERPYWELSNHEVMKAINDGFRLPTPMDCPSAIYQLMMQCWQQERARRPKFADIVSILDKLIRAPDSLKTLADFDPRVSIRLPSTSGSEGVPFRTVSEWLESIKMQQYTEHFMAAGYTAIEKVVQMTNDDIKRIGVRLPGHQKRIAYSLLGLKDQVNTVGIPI
Chain of Death-associated protein kinase 1 (Homo sapiens) (P53355 whole entry, looked up): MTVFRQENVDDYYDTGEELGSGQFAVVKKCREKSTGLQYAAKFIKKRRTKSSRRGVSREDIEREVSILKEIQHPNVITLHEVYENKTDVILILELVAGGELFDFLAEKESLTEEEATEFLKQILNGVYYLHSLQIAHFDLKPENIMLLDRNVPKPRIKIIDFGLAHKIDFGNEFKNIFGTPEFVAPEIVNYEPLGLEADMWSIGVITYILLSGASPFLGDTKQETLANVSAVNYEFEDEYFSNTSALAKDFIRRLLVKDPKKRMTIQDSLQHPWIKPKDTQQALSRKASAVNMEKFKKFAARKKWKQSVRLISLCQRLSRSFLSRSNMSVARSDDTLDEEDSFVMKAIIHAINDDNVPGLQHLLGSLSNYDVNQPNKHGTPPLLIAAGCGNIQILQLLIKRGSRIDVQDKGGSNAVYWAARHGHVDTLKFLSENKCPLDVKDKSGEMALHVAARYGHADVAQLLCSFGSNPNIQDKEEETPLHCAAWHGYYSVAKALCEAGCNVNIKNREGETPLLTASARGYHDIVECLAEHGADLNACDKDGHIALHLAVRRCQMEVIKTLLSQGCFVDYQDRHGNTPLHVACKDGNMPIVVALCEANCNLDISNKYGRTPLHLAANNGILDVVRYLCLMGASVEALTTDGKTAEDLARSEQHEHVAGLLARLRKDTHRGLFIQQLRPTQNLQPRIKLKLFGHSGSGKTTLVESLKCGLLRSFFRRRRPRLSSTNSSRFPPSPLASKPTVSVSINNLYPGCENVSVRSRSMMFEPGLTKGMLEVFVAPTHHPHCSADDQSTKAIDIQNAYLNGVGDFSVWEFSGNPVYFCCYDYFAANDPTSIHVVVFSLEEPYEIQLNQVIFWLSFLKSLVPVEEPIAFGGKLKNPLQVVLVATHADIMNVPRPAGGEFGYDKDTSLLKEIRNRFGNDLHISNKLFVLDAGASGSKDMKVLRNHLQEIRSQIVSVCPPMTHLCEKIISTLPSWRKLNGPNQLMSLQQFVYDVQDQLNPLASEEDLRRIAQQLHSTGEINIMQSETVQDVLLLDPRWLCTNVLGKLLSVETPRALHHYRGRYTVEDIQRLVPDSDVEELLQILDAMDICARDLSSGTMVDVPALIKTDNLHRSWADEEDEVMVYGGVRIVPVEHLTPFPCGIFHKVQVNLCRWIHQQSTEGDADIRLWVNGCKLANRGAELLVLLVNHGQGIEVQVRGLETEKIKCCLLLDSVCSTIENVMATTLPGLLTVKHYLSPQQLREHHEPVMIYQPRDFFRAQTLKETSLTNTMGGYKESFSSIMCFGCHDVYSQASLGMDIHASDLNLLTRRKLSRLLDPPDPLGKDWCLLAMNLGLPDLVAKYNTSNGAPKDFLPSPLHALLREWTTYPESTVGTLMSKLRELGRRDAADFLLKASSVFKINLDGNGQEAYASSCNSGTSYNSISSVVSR
Chain of Death-associated protein kinase 2 (Homo sapiens) (Q9UIK4 whole entry, looked up): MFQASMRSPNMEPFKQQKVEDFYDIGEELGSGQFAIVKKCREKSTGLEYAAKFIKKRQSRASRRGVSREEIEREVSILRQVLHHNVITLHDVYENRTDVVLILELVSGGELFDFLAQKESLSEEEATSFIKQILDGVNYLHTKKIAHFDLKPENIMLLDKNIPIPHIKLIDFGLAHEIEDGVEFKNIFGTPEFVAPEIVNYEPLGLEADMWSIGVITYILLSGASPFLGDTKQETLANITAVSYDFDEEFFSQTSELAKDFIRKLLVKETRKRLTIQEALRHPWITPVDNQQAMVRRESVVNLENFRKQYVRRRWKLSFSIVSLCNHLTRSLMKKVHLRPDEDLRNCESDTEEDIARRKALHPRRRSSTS
Chain of Epidermal growth factor receptor (Homo sapiens) (P00533 whole entry): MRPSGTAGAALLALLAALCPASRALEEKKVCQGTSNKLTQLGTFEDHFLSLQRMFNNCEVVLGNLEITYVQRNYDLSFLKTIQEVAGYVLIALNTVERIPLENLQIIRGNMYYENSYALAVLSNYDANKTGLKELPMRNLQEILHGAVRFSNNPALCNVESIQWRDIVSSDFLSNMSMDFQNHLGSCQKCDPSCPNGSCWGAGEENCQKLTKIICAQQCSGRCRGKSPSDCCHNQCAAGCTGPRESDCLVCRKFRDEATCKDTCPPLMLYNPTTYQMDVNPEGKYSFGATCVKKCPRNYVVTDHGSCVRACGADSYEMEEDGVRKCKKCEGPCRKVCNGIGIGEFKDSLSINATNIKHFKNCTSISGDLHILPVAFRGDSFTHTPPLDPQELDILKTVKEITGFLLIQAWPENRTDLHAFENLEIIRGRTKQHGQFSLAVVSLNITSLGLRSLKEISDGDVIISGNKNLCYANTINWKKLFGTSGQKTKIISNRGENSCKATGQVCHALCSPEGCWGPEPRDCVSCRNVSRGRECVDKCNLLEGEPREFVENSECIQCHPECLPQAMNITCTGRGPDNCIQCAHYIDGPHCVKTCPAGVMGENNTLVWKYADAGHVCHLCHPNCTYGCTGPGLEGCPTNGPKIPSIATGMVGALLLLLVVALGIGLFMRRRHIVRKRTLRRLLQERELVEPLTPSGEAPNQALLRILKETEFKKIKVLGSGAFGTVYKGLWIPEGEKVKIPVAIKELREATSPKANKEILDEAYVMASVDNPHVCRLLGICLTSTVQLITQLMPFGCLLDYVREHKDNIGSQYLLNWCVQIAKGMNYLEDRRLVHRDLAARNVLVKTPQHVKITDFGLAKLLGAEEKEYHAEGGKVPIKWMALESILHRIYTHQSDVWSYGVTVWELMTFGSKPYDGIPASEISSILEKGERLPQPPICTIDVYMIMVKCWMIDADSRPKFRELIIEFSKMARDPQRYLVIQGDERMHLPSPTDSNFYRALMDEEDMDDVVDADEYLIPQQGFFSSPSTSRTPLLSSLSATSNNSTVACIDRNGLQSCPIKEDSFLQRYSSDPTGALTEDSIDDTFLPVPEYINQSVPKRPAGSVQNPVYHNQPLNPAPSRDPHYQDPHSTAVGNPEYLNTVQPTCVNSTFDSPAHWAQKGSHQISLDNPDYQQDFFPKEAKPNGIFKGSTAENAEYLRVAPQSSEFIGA

Structure (SMILES) | residual activity [1] [%] | residual activity [2] [%] | residual activity [3] [%] | residual activity [4] [%] | residual activity [5] [%] | residual activity [6] [%] | residual activity [7] [%] | residual activity [8] [%] | residual activity [9] [%] | residual activity [10] [%] | residual activity [11] [%] | residual activity [12] [%] | residual activity [13] [%] | residual activity [14] [%] | residual activity [15] [%] | residual activity [16] [%] | residual activity [17] [%] | residual activity [18] [%] | residual activity [19] [%] | residual activity [20] [%]
N#Cc1c(NC(=O)c2cccc3ccccc23)sc2c1CCCC2 | 81 | 93 | 77 | 100 | 91 | 77 | 134 | – | – | – | – | – | – | – | – | – | – | – | – | –
Cn1c2ccccc2c2c3c(c4c5ccccc5n(CCC#N)c4c21)CNC3=O | 73 | 93 | 60 | 121 | 114 | 36 | 36 | 105 | 56 | 76 | 66 | – | – | – | – | – | – | – | – | –
CC(C)(C)n1nc(Cc2cccc3ccccc23)c2c(N)ncnc21 | 88 | 96 | 107 | 108 | 119 | 120 | 103 | 106 | 85 | 109 | 99 | 75 | 29 | 7 | -1 | 33 | 1 | 63 | – | –
O=c1cc(N2CCNCC2)oc2c(-c3ccccc3)cccc12 | 82 | 98 | 70 | 134 | 141 | 69 | 66 | 102 | – | 87 | 94 | – | – | 91 | 100 | 99 | 97 | 91 | – | –
COc1cc2ncnc(Nc3cccc(Cl)c3)c2cc1OC | 100 | – | 85 | 103 | 113 | 103 | 48 | – | 122 | – | – | – | 74 | 42 | 7 | 89 | 37 | – | -5 | -3
O=C(c1ccccc1)c1ccc(N2CCOCC2)cc1O | 100 | 89 | 93 | 138 | – | – | – | – | 64 | 100 | 93 | 111 | 93 | 88 | 95 | 99 | 95 | – | – | –
